# Hits are enriched below; roughly 1.6% of the tested compounds scored in any of these assays.
# Mito fusion yeast – blocks mitochondrial division or promotes mitochondrial fusion; S. cerevisiae fusion-defective mutant growth rescue, CellTiterGlo 48 h; Potency, µM (series often up to 46.1 µM), usual class: activators; actives 0.23% (n = 320,000); also: nearly all actives have a fitted effect of over 45% in size
#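 S. cerevisiae fusion-defective temperature-sensitive mutants (e.g. fzo1-1, mgm1-5) grown 48 h at 37C in YPEG (ethanol/glycerol non-fermentable) medium with 23 nl compound per well; growth rescue read as CellTiterGlo luminescence.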
# gsp antag – gsp mutant antagonism. Potency, µM (top dose mostly 76.9 µM), usual class: inhibitors. AID 624288. gsp-mutant cells, cAMP HTRF, 30 min. actives 0.4% (n = 340,000); calls by dose curve; cell line not stated here;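 also: intracellular cAMP measured with PDE inhibitor Ro 20-1724 present during compound exposure; nearly all actives have a fitted effect of over 65% in size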
#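 G418-selected cells were plated in DMEM/10% FBS for 16-24 h at 37C, then treated with compounds plus the PDE inhibitor […] (300 uM solution added) for 30 min at 37C. Intracellular cAMP was measured by HTRF after 30 min lysis at room temperature.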
# FUS yeast rescue – suppressors of FUS proteinopathy in yeast | S. cerevisiae FUS-expressing, growth rescue, OD600, 24 h | Potency, µM (series often up to 76.6 µM), hits mostly activators | actives 0.24% (n = 390,000) | AID 1347120; also: nearly all actives have a fitted effect of over 55% in size
#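 Absorbance at 600 nm, taken 24hr after compound addition, measured rescue of FUS-yeast growth at 30C. Induction used 2% galactose with seeding at OD 0.005. Controls: CP55940 from 92uM final, DMSO only.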
# ALOX12 inh – ALOX12 (human) lipoxygenase inhibition; P18054; purified 12hLO, xylenol orange hydroperoxide absorbance; Potency, µM (top dose mostly 108 µM), hits mostly inhibitors; actives 1.1% (n = 580,000); AID 1671190
# Target sequence (P18054 whole entry, looked up): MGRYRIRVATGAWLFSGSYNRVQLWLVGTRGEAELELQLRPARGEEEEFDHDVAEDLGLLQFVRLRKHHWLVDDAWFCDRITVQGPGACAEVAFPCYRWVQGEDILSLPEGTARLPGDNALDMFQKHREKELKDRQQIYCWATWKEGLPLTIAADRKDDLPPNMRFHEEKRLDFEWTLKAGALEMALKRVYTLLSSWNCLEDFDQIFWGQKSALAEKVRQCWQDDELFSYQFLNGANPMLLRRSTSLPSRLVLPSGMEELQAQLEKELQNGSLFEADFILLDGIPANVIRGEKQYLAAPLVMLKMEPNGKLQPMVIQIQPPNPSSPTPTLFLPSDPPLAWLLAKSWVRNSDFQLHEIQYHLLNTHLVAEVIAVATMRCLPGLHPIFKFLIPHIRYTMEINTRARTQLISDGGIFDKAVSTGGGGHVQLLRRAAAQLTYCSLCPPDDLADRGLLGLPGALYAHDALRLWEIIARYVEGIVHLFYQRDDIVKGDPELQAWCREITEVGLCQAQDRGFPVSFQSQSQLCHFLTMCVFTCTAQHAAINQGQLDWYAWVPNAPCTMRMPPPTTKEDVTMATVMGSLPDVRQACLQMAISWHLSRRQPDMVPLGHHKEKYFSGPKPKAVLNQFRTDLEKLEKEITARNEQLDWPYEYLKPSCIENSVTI
#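 Purified human 12hLO at 150 nM in 25 mM Hepes, 0.01% Triton X-100, pH 7.0, preincubated 15 min at room temperature with compound. Reaction started with 40 uM arachidonic acid, 30 min at room temperature. Hydroperoxide measured by Fe-xylenol orange, 573/405 nm absorbance ratio.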
# gsp ag – gsp mutant agonism | Potency, µM (doses to about 76.9 µM), most hits filed as activators | actives 0.13% (n = 340,000) | AID 624287 | gsp mutant cells, cAMP HTRF, 30 min; active = well fitted activation curve with a large enough effect; inconclusive = small, poorly fitted or top-dose-only effect, or another doubt; inactive = no such curve, though single readings can be large or run the other way; cell line not stated here;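 also: phosphodiesterase inhibitor Ro 20-1724 added with compounds to block cAMP breakdown; nearly all actives have a fitted effect of over 60% in size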
#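 Cells in DMEM/10% FBS with G418 were pretreated with compounds in DMSO plus […] (300 uM stock) for 30 min at 37C. cAMP was measured by HTRF (cAMP-d2 plus anti-cAMP antibody-K) after 30 min at room temperature.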
# Numbers stand for hits; 0 = inactive; ? = inconclusive; - = no result shown; ! = not confirmed by another sample; [ ] = dose if it differs, or a comment. Unless noted, calls follow the shape of the dose curve; as a rule, active = well fitted curve in the direction sought with a large enough effect; inconclusive = small, poorly fitted or top-dose-only effect, or another doubt; inactive = no such curve, though single readings can be large; an effect the other way counts as inactive or inconclusive.
SMILES,Mito fusion yeast,gsp antag,FUS yeast rescue,ALOX12 inh,gsp ag
CC(C)(C)c1ccc(OCCNC(=S)Nc2ccccc2)cc1,0,0,0,45µM,0[15.4 µM]
Cc1ccc(-c2cc(C(=O)NN3CCOCC3)c3cc(Br)ccc3n2)o1,0,0,0,?,0[15.4 µM]
COC(=O)c1c(/N=C/N(C)C)sc2c1CCN(c1ncc(C(F)(F)F)cc1Cl)C2,10µM,0,?,0,?
Cc1ccc(NC(=S)NCc2ccc3c(c2)OCO3)c(C)c1,0,0,0,39.8µM,0
Cc1ccc(C(=O)c2oc3ccccc3c2NC(=O)c2cc(-c3ccc(Cl)cc3)on2)cc1,-,-,0,0,-
Cc1ccc(-n2c(O)c(/C=N/Nc3ccc(S(=O)(=O)N4CCOCC4)cc3[N+](=O)[O-])c3ccccc3c2=O)c(C)c1,0,40µM,0,0,0[15.4 µM]
CCCCNC(=O)Cc1csc2nc(C)c(-c3cc(C)n(-c4cccc(Cl)c4)n3)c(=O)n12,-,-,-,40µM,-
NC(=O)c1ccccc1NC(=O)c1ccccc1Cl,0,0,0,0,?
Nc1nonc1-n1nnc(C(=O)N/N=C/c2ccc(F)cc2)c1-c1ccc2c(c1)OCO2,0,0,0,0,0
O=C(NCc1ccc2c(c1)OCO2)c1ccc(CSCc2ccc(Cl)cc2)o1,18µM,0,0,0,0
Cc1c(Cl)cccc1NS(=O)(=O)c1ccc(NS(=O)(=O)c2ccc3c(c2)OCCO3)cc1,-,-,22.4µM,0,-
CCOC(CN=c1nc(N(C)C)ss1)OCC,-,0,-,18µM,0
CC1=Nc2cc(C(=O)O)ccc2Sc2ccc(Br)cc21,0,0,0,45µM,0
O=C(c1ccc(F)cc1)C1CCN(C(=O)N2CCOCC2)CC1,0,0,0,0,0
S=C(NCCSCc1c(Cl)cccc1Cl)Nc1ccccc1,0,0,0,35µM,0
CN(C(=O)Cn1nc(Cc2cccnc2)c2ccccc2c1=O)c1ccc(F)cc1,-,-,-,0,-
CC[C@H]1CN(C(=O)NC2CCCCC2)CC[C@H]1CC(=O)Nc1ccccc1,-,-,-,0,-
O=[N+]([O-])c1ccccc1S(=O)(=O)N/C(=N/S(=O)(=O)c1ccccc1)c1ccccc1,-,0,0,0,0
CC(=O)Oc1ccccc1C(=O)Nc1ccc2c(c1)CN(CCc1ccc(F)cc1)C(=O)C(C)O2 (configuration not stated),-,-,-,0,-
Cc1nnc(SCc2ccc(Cl)c(Cl)c2)s1,0,0,-,0,0
S=c1nc(-c2ccccc2Br)[nH][nH]1,0,0,0,25.1µM,0
CCOCCn1c(SCC(=O)OC)nc2c1c(=O)[nH]c(=O)n2C,-,-,-,0,-
COC(=O)c1cc(NC(=O)c2ccc3c(c2)CCC3)cc(C(=O)OC)c1,-,-,-,0,-
C[C@@H](CC(=O)O)[C@@H](N)C(=O)O,-,-,-,20µM!,-
CC1=C(Cc2cc3ccc(=O)oc3cc2O)CC(C)(C)CC1,-,-,-,6.31µM,-
SMILES,Mito fusion yeast,gsp antag,FUS yeast rescue,ALOX12 inh,gsp ag
CN(C)S(=O)(=O)Oc1ccsc1C(=O)Nc1cccc(Cl)c1Cl,0,?,0,0,0
Clc1ccc(-c2nc(-c3cc4cc(Cl)ccc4o3)cs2)cc1,0,28.2µM,0,0,0
Cc1ccc([C@H]2Nc3ccc(S(=O)(=O)Nc4cccc(Cl)c4C)cc3[C@H]3C=CC[C@H]32)cc1,-,-,0,39.8µM,-
OCCCN1CCN(CCCOc2ccccc2-c2ccccc2)CC1,0,0,-,0,0
CCOC(=O)Nc1ccc2c(c1)C(=NNC(=S)NC)c1ccccc1-2,-,-,0,39.8µM,0
O=C(Nc1ccccn1)c1cc(-c2cccnc2)nc2ccc(Br)cc12,0,0,0,0,40µM
CCCCC1CCC(C(=O)OC(C)C(=O)Nc2ccc(NC(C)=O)cc2)CC1 (configuration not stated),0,0,0,40µM,?
O=C(N/N=C/C1C(c2ccccc2)C1(Cl)Cl)c1cccc(Cl)c1 (configuration not stated),0,0,5.62µM,0,0
CCOc1ccc(Cl)cc1C1=CC(=O)C[C@H](c2ccc(OC)cc2)C1,35µM,0,0,0,0
C=CCNC(=S)NNC(=O)c1ccc(C)c(Cl)c1,0,0,0,0,0
COc1ccc(S(=O)(=O)NNc2nc(C)cc(C)n2)cc1Br,0,0,0,32µM,0

# Screens (PubChem)
